Laboratory results as given in PubChem BioAssay AID1159580 (chemical genetic matrix, 2015).
The campaign covered roughly 5,500 compounds. About 2,000 (36%) were called active. Inconclusive results (about 18%) are left out. Rule as the data show it: active = normalized growth mostly below about 0.91 (no sharp cut-off); inconclusive = no clear call, values can overlap the other calls; inactive = mostly above about 0.92. The list shows a part of the results.

Assay: chemical genetic growth profiling, strain panel (AID 1159580);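 also: tested at 20 µM; growth read once vehicle control cultures reached saturation at 30 °C; 1 = growth at the plate median or of vehicle wells; lower values mean less growth of the strain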
Settings: S. cerevisiae deletion strains, growth OD

Measured: normalized growth

CC(=O)OC1CCC2(O)CC1(C)CCC1C2CC1(C)C (stereo not given)
inactive: locus YAL021C, strain ccr4, active compounds read low 1 | locus YAL026C, strain drs2, active compounds read low 1.05 | locus YAL030W, strain snc1, active compounds read low 1.02 | locus YBL061C, strain skt5, active compounds read low 1.02 | locus YBR009C, strain hhf1, active compounds read low 1.03 | locus YBR021W, strain FUR4, active compounds read low 1 | locus YBR023C, strain chs3, active compounds read low 1.02 | locus YBR171W, strain sec66, active compounds read low 1.03 | locus YBR229C, strain ROT2, active compounds read low 0.949 | locus YBR231C, strain swc5, active compounds read low 1.05 | locus YBR279W, strain paf1, active compounds read low 1.01 | locus YCL011C, strain gbp2, active compounds read low 1.03 | locus YCL016C, strain dcc1, active compounds read low 1.02 | locus YCL029C, strain bik1, active compounds read low 0.974 | locus YCL061C, strain MRC1, active compounds read low 1.02 | locus YCL069W, strain vba3, active compounds read low 1.03 | locus YCR088W, strain abp1, active compounds read low 1.02 | locus YDL005C, strain med2, active compounds read low 1.02 | locus YDL035C, strain GPR1, active compounds read low 0.958 | locus YDL040C, strain nat1, active compounds read low 1.02 | locus YDL074C, strain BRE1, active compounds read low 0.989 | locus YDL101C, strain DUN1, active compounds read low 0.992 | locus YDL185W, strain tfp1, active compounds read low 0.968 | locus YDL192W, strain arf1, active compounds read low 0.981 | locus YDR001C, strain nth1, active compounds read low 1.02 | locus YDR069C, strain doa4, active compounds read low 1.03 | locus YDR101C, strain arx1, active compounds read low 0.973 | locus YDR137W, strain rgp1, active compounds read low 0.988 | locus YDR159W, strain sac3, active compounds read low 1.06 | locus YDR162C, strain NBP2, active compounds read low 0.938 | locus YDR195W, strain ref2 1.01 | locus YDR297W, strain sur2, active compounds read low 1.01 | locus YDR318W, strain mcm21, active compounds read low 0.977 | locus YDR334W, strain swr1, active compounds read low 1.03 | locus YDR335W, strain msn5, active compounds read low 1.04 | locus YDR388W, active compounds read low 0.965 | locus YDR392W, strain spt3, active compounds read low 0.955 | locus YDR502C, strain sam2, active compounds read low 1.02 | locus YEL003W, strain gim4, active compounds read low 1.04 | locus YEL037C, strain rad23, active compounds read low 1.02 | locus YEL061C, strain CIN8 (second series), active compounds read low 1.03 | locus YER015W, strain faa2, active compounds read low 1.02 | locus YER016W, strain bim1, active compounds read low 1.03 | locus YER110C, active compounds read low 0.973 | locus YER111C, strain swi4, active compounds read low 1.02 | locus YER155C, strain BEM2 (second series), active compounds read low 1.05 | locus YER155C, strain BEM2, active compounds read low 0.982 | locus YER167W, strain BCK2, active compounds read low 0.975 | locus YFR010W, strain ubp6, active compounds read low 1.04 | locus YGL078C, strain dbp3, active compounds read low 1.02 | locus YGL086W, strain mad1, active compounds read low 0.996 | locus YGL167C, strain pmr1, active compounds read low 1.02 | locus YGL173C, strain kem1, active compounds read low 1.04 | locus YGL227W, strain vid30, active compounds read low 1.03 | locus YGL240W, strain doc1, active compounds read low 1.03 | locus YGL248W, strain PDE1, active compounds read low 1.01 | locus YGL253W, strain hxk2, active compounds read low 1.07 | locus YGR135W, strain pre9, active compounds read low 1.07 | locus YGR229C, strain SMI1, active compounds read low 0.914 | locus YGR252W, strain gcn5, active compounds read low 1.05 | locus YHR013C, strain ard1, active compounds read low 1.03 | locus YHR027C, strain rpn1, active compounds read low 1.02 | locus YHR079C, strain IRE1 (second series), active compounds read low 0.982 | locus YHR094C, strain hxt1, active compounds read low 0.976 | locus YHR129C, strain ARP1, active compounds read low 0.988 | locus YHR142W, strain chs7, active compounds read low 1.03 | locus YHR200W, strain rpn10, active compounds read low 0.999 | locus YIL066C, strain RNR3, active compounds read low 0.961 | locus YIL073C, strain SPO22, active compounds read low 1.03 | locus YIL125W, strain kgd1, active compounds read low 0.986 | locus YIR030C, strain dcg1, active compounds read low 0.972 | locus YJL092W, strain hpr5, active compounds read low 1.03 | locus YJL095W, strain BCK1 (second series), active compounds read low 1.04 | locus YJL095W, strain BCK1, active compounds read low 1.02 | locus YJL115W, strain asf1, active compounds read low 1.01 | locus YJL129C, strain trk1, active compounds read low 1.01 | locus YJL134W, strain LCB3, active compounds read low 0.974 | locus YJL154C, strain vps35, active compounds read low 1.03 | locus YJL164C, strain tpk1, active compounds read low 1 | locus YJL166W, strain qcr8, active compounds read low 1.03 | locus YJL168C, strain set2, active compounds read low 0.991 | locus YJL187C, strain SWE1 (second series), active compounds read low 1.01 | locus YJL187C, strain SWE1, active compounds read low 1.03 | locus YKL009W, strain mrt4, active compounds read low 0.976 | locus YKL068W, active compounds read low 0.984 | locus YKL085W, strain MDH1 (second series), active compounds read low 0.979 | locus YKL085W, strain MDH1, active compounds read low 0.979 | locus YKL160W, strain elf1, active compounds read low 1.01 | locus YKL190W, strain CNB1, active compounds read low 0.981 | locus YKR001C, strain vps1, active compounds read low 0.977 | locus YKR026C, strain gcn3, active compounds read low 1.03 | locus YKR091W, strain srl3, active compounds read low 1.02 | locus YLL001W, strain dnm1, active compounds read low 1 | locus YLL026W, active compounds read low 1.01 | locus YLL041C, strain sdh2, active compounds read low 1.02 | locus YLR027C, strain aat2, active compounds read low 1.05 | locus YLR039C, strain RIC1, active compounds read low 0.945 | locus YLR058C, strain SHM2, active compounds read low 0.978 | locus YLR102C, strain apc9, active compounds read low 0.996 | locus YLR221C, strain rsa3, active compounds read low 1.05 | locus YLR258W, strain gsy2, active compounds read low 1.04 | locus YLR262C, strain YPT6 (second series), active compounds read low 1.03 | locus YLR268W, strain sec22, active compounds read low 0.943 | locus YLR320W, strain mms22, active compounds read low 1.05 | locus YLR330W, strain CHS5, active compounds read low 0.987 | locus YLR342W, strain FKS1 (second series), active compounds read low 0.97 | locus YLR342W, strain FKS1, active compounds read low 1.02 | locus YLR357W, strain rsc2, active compounds read low 1.03 | locus YLR370C, strain arc18, active compounds read low 1.02 | locus YLR371W, strain rom2, active compounds read low 1.02 | locus YLR384C, strain iki3, active compounds read low 1.01 | locus YLR418C, strain cdc73, active compounds read low 1.04 | locus YML016C, strain PPZ1, active compounds read low 0.974 | locus YML032C, strain rad52, active compounds read low 0.985 | locus YML120C, strain ndi1, active compounds read low 0.999 | locus YML124C, strain tub3, active compounds read low 0.982 | locus YMR058W, strain fet3, active compounds read low 1.04 | locus YMR078C, strain ctf18, active compounds read low 0.997 | locus YMR125W, strain sto1, active compounds read low 0.998 | locus YMR129W, active compounds read low 1.02 | locus YMR205C, strain PFK2, active compounds read low 1.04 | locus YMR223W, strain ubp8, active compounds read low 1.02 | locus YMR231W, strain pep5, active compounds read low 1.02 | locus YMR263W, strain SAP30, active compounds read low 0.984 | locus YMR307W, strain GAS1, active compounds read low 0.926 | locus YNL067W, strain RPL9B, active compounds read low 1.01 | locus YNL071W, strain lat1, active compounds read low 1.03 | locus YNL209W, strain ssb2, active compounds read low 1.01 | locus YNL233W, strain BNI4, active compounds read low 1.05 | locus YNL248C, strain rpa49, active compounds read low 1.03 | locus YNL250W, strain rad50, active compounds read low 0.956 | locus YNL271C, strain bni1, active compounds read low 0.991 | locus YNL298W, strain CLA4, active compounds read low 0.967 | locus YNL307C, strain MCK1, active compounds read low 1.01 | locus YNL322C, strain KRE1 (second series), active compounds read low 1.01 | locus YNR049C, strain mso1, active compounds read low 1.05 | locus YNR052C, strain pop2, active compounds read low 1.04 | locus YOL006C, strain TOP1, active compounds read low 0.973 | locus YOL012C, strain htz1 0.722 | locus YOL147C, strain pex11, active compounds read low 0.985 | locus YOR001W, strain rrp6, active compounds read low 1.06 | locus YOR061W, strain CKA2, active compounds read low 0.957 | locus YOR069W, strain VPS5, active compounds read low 0.983 | locus YOR070C, strain gyp1, active compounds read low 1.03 | locus YOR080W, strain dia2, active compounds read low 1.02 | locus YOR083W, strain WHI5, active compounds read low 1.06 | locus YOR106W, strain vam3, active compounds read low 1.02 | locus YOR136W, strain idh2, active compounds read low 0.992 | locus YOR144C, strain elg1, active compounds read low 0.988 | locus YOR184W, strain ser1, active compounds read low 0.909 | locus YOR265W, strain rbl2, active compounds read low 1.02 | locus YOR270C, strain vph1, active compounds read low 1.13 | locus YOR290C, strain snf2, active compounds read low 1.03 | locus YOR316C, strain cot1, active compounds read low 0.992 | locus YPL051W, strain arl3, active compounds read low 1.01 | locus YPL055C, strain LGE1, active compounds read low 0.932 | locus YPL078C, strain atp4, active compounds read low 1 | locus YPL106C, strain sse1, active compounds read low 0.991 | locus YPL240C, strain hsp82, active compounds read low 1.02 | locus YPL241C, strain CIN2, active compounds read low 0.997 | locus YPR119W, strain clb2, active compounds read low 0.989 | locus YPR141C, strain kar3, active compounds read low 0.977 | locus YPR163C, strain tif3, active compounds read low 0.989 | locus YPR167C, strain met16, active compounds read low 0.993 | strain wtn01, active compounds read low 0.958
